Results taken from PubChem BioAssay (NCI).
This is part of a sample that, as a whole, favours compounds with a hit. Of some 83,000 tested, about 20% had one in any assay.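 Method: cells in 96-well plates; compound added at one concentration; 48 h incubation; percent growth measured; values under 10 scored active.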 A number with no mark means an inactive call. Activity calls are given as the source filed them.

What was measured:
Test in all cases: NCI-60 one-dose screen, 48 h (100 = growth as untreated, 0 = no growth, -100 = all killed)
Details in all cases: 10 µM unless noted
[1] = tested on: NCI-H23 lung
[2] = tested on: NCI-H226 lung
[3] = tested on: NCI-H322M lung
[4] = tested on: HOP-62 NSCLC
[5] = tested on: NCI-H460 lung
[6] = tested on: HOP-92 NSCLC
[7] = tested on: NCI-H522 lung
[8] = tested on: A549/ATCC NSCLC
[9] = tested on: 786-0 renal
[10] = tested on: COLO 205 colon
[11] = tested on: DU-145 prostate
[12] = tested on: K-562 leukemia
[13] = tested on: MALME-3M melanoma
[14] = tested on: MDA-MB-231 breast
[15] = tested on: RXF 393 renal
[16] = tested on: SF-268 CNS
[17] = tested on: SF-295 CNS
[18] = tested on: SF-539 CNS
[19] = tested on: UACC-257 melanoma
[20] = tested on: M14 melanoma

Row | SMILES | growth [1] | growth [2] | growth [3] | growth [4] | growth [5] | growth [6] | growth [7] | growth [8] | growth [9] | growth [10] | growth [11] | growth [12] | growth [13] | growth [14] | growth [15] | growth [16] | growth [17] | growth [18] | growth [19] | growth [20]
1 | CS(=O)(=O)Nc1cc(-c2ccc3ncnc(Nc4cccc(Cl)c4F)c3c2)cnc1Cl | 56.6% | 49.2% | 47.2% | 54.7% | 41.5% | 13.3% | 53.8% | 67.4% | 29.6% | 66.3% | 63% | 53.4% | 18.2% | 13.7% | -24% (active) | 24.2% | 34.7% | 27.8% | 40.1% | 50.1%
2 | CCOC(=O)c1c(C)oc2ncnc(N3CCN(C(=O)COc4ccc(C(C)(C)C)cc4)CC3)c12 | 72.5% | 66.5% | 88.8% | 90.8% | 91.4% | 62.9% | 77.9% | 86% | 99.1% | 76.9% | 87.5% | 53.5% | 70.2% | 80.5% | 92.1% | 91% | 79.9% | 96.1% | 78.4% | 74.5%
3 | COc1ccc2c(c1)c(-c1nn3cc(-c4cccs4)nc3s1)cn2C | 82.5% | 78.9% | 55.8% | 85.6% | 68.7% | 44.7% | 63% | 81.1% | 97.5% | 64.5% | 89.7% | 51% | 72.1% | 54.1% | 96.3% | 80.3% | 66.9% | 81.3% | 105% | 71.6%
4 | Nc1cc2c(cc1Br)-c1cc(Cl)ccc1C2=O | 97.1% | 81.1% | 102% | 99.1% | 100% | 87.6% | 96.1% | 96.7% | 98.6% | 87.3% | 107% | 93.2% | 107% | 79.8% | 101% | 90.6% | 106% | 99.2% | 103% | 105%
5 | COc1ccc(-c2nc(NN)c3c(C)nn(-c4ccc(F)cc4)c3n2)cc1 | 66.9% | 80% | 74.6% | 50.6% | 18.8% | 52.7% | 22.6% | 38.1% | 38.6% | 35.4% | 37.9% | 17.8% | 61.5% | 53.1% | 51% | 46.3% | 27.8% | 36.2% | 45.3% | 26.4%
6 | Cn1cc(C(=O)c2nc(-c3cn(C)c4ccc(F)cc34)no2)c2cc(F)ccc21 | 92.5% | 89.1% | 84% | 92.2% | 90.7% | 83.6% | 79.3% | 87.5% | 107% | 103% | 110% | 96.2% | 96.4% | 96.7% | 116% | 99.6% | 100% | 107% | 94.9% | 100%
7 | COc1cc(C(=O)/C=C/c2c(Cl)nc3sccn23)cc(OC)c1OC | 91.8% | 92% | 77.3% | 83.3% | 87.1% | 57.3% | 61.8% | 83% | 91.6% | 104% | 83.8% | 37.6% | 91.9% | 77.2% | 79.5% | 77.8% | 112% | 86.5% | 71.3% | 79.4%
8 | Cc1[nH]c(C(=O)Nc2ccc(C(=O)N3CCNCC3)cc2OC(C)C)c(Cl)c1Cl | 90.7% | 97.2% | 86.1% | 88.7% | 2.04% (active) | 43.5% | 94% | 70.2% | 77.6% | -47% (active) | 68.1% | -28.6% (active) | 72.6% | 22.9% | 71.3% | 74.4% | 107% | 80.8% | 101% | 45.5%
